According to PubChem BioAssay (NCATS):
Several values for one entry are separate records, joined by “and”; a condition that tells them apart may be missing. Identical values can stand only once. Inconclusive results are not listed. Activity calls are given as the source filed them. Unless noted, the call rests on the fitted dose curve; in most records, active means well fitted curve in the direction sought with a large enough effect; inconclusive means small, poorly fitted or top-dose-only effect, or another doubt; inactive means no such curve, though single readings can be large; an effect the other way counts as inactive or inconclusive.

Legend:
[1] = Cell Viability - N2a (AID 540); conditions: N2a mouse neuroblastoma cell viability; at 92.2 µM (top of the series);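 further: cells exposed to compound for 40 h at 37 °C; plate controls were DMSO alone for no effect and tamoxifen control for full effect; nearly all actives have a fitted effect of over 45% in size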
In short: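 First, 1500 N2a cells per well incubate 5 hr at 37 °C; next, compounds are added and incubated 40 hr at 37 °C; finally CellTiter-Glo is added and luminescence read after 20 min, with AC50 derived by Hill modeling.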

[2] = Cellular Toxicity (caspase-3) HepG2 (AID 654); conditions: HepG2 caspase-3 activation, luminescence, 0% = DMSO only, 100% = tamoxifen; series mostly up to 92.2 µM;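 further: cells exposed to compound for 16 hours before reading; 0% = DMSO alone and 100% = caspase signal from 100 µM tamoxifen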
In short: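 qHTS, HepG2, 1500 cells/well, complete medium; cpd 16 h 37 °C; Caspase-Glo 3/7, 20 min RT; lum. Norm: DMSO vs 100 uM tamoxifen; AC50 Hill fit.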

[3] = Cellular Toxicity (caspase-3) Hek293 (AID 664); conditions: HEK293 caspase-3 activation, DMSO = 0%, 100 µM tamoxifen = 100%; series mostly up to 92.2 µM;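 further: cells exposed to compound for 16 h at 37 °C before readout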
In short: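 Activation of caspase-3/7 is measured as increased luminescence from cleaved peptide-aminoluciferin substrate in HEK293 cells treated 16 hours at 37 °C. AC50 values come from Hill-equation fits of concentration-response data.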

[4] = MultiTox-Fluor Cytotoxicity Assay - LYMP1-002 - Live Cells (AID 955); conditions: LYMP1-002 lymphoblastoid live-cell protease fluorescence viability; series mostly up to 46.1 µM; further: on the % scale 0 is the no-effect control and ±100 the full control effect
In short: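 Cytotoxicity in the human lymphoblastoid line LYMP1-002 is measured as loss of live-cell protease activity after 16 h treatment in complete culture medium. AC50 is derived from Hill-equation fits of qHTS concentration-response data.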

[5] = MultiTox-Fluor Cytotoxicity Assay - LYMP1-002 - Dead Cells (AID 960); conditions: LYMP1-002 lymphoblastoid cells, dead-cell protease fluorescence; series mostly up to 46.1 µM;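 further: 0% = DMSO and 100% = tetraoctylammonium bromide; nearly all actives have a fitted effect of over 60% in size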
In short: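 Acute cytotoxicity in a human lymphoblastoid line is scored as rising dead-cell protease signal after 16 hr exposure at 37 C, measured fluorometrically (485/520).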

[6] = MultiTox-Fluor Cytotoxicity Assay - LYMP1-003 - Live Cells (AID 962); conditions: LYMP1-003 lymphoblastoid cells, MultiTox-Fluor live-cell protease fluorescence; series mostly up to 92.2 µM;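 further: 0% = DMSO only and full loss = 92 µM tetraoctylammonium bromide; cytotoxic hits lower the live-cell protease signal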
In short: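 Cells plated at 2500 per well and incubated 5 hr; compounds added and incubated 16 hr at 37 C; MultiTox-Fluor reagent added for 60 min at room temperature; fluorescence of liberated AFC measured at 405/510 nm.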

[7] = Cell Viability - LYMP1-003 - Assay at 24 hr (AID 963); conditions: LYMP1-003 lymphoblastoid cell viability; series mostly up to 92.2 µM;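 further: plate controls were DMSO only for no effect and tetraoctylammonium bromide positive control for full effect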
In short: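 Acute toxicity in LYMP1-003 lymphoblastoid cells: 24 hr compound treatment at 37 C, ATP measured with CellTiter-Glo after 30 min at room temperature. AC50 derived by fitting the Hill equation to qHTS titrations.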

[8] = Cell Viability - LYMP2-003 (AID 965); conditions: LYMP2-003 lymphoblastoid cell viability; series mostly up to 92.2 µM;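 further: cells exposed to compounds for 24 h before reading; 0% = DMSO only and full effect = 92 µM tetraoctylammonium bromide; nearly all actives have a fitted effect of over 50% in size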
In short: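 Human lymphoblastoid LYMP2-003 cells, 2500/well, exposed to compounds for 24 h at 37 C in complete medium. Viability read as intracellular ATP by CellTiter-Glo luminescence; AC50 from Hill-equation fits of qHTS concentration-response data.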

[9] = Cell Viability - LYMP2-005 (AID 967); conditions: LYMP2-005 lymphoblastoid cell viability; series mostly up to 92.2 µM;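 further: plate controls were DMSO only for no effect and 92 µM tetraoctylammonium bromide control for full effect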
In short: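 Human lymphoblastoid LYMP2-005 cells, 2,500 per well in complete medium, rested 5 h at 37C then compound-treated 24 h at 37C. Intracellular ATP read by CellTiter-Glo luminescence after 30 min at room temperature; AC50 from Hill-equation fits of concentration-response data.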

[10] = Cell Viability - LYMP2-011 (AID 969); conditions: LYMP2-011 lymphoblastoid cells viability; series mostly up to 92.2 µM;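 further: 0% = DMSO only and full inhibition = 92 µM tetraoctylammonium bromide; nearly all actives have a fitted effect of over 60% in size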
In short: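 Acute toxicity is scored as a concentration-dependent drop in intracellular ATP of a human lymphoblastoid line after 24 hr treatment. Values are AC50s modeled with the Hill equation.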

[11] = Cell Viability - LYMP2-013 (AID 970); conditions: LYMP2-013 lymphoblastoid cells viability; series mostly up to 92.2 µM;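 further: 0% = DMSO only and full inhibition = tetraoctylammonium bromide control; nearly all actives have a fitted effect of over 55% in size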
In short: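 Acute toxicity was measured in human lymphoblastoid cells (2500/well) exposed to compound titrations for 24 hr, with ATP luminescence (CellTiter-Glo) as read-out and AC50 fitted by Hill equation.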

[12] = Cell Viability - LYMP2-015 (AID 971); conditions: LYMP2-015 lymphoblastoid cell viability; series mostly up to 92.2 µM;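 further: 0% = DMSO only and full effect = 92 µM tetraoctylammonium bromide; nearly all actives have a fitted effect of over 55% in size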
In short: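 Acute toxicity was scored as a concentration-dependent drop in intracellular ATP in lymphoblastoid cells after 24 hr compound exposure in complete medium. Detection used CellTiter-Glo luciferase luminescence.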

[13] = Cell Viability - LYMP2-025 (AID 976); conditions: LYMP2-025 lymphoblastoid cell viability; series mostly up to 92.2 µM;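 further: plate controls were DMSO only for no effect and tetraoctylammonium bromide control for full effect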
In short: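 In qHTS format, LYMP2-025 lymphoblastoid cells in complete culture medium received compound for 24 hr; ATP-based CellTiter-Glo signal gave viability, with AC50 derived by Hill equation.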

[14] = Cell Viability - LYMP2-006 (AID 978); conditions: LYMP2-006 lymphoblastoid cell viability, qHTS; series mostly up to 92.2 µM; further: on the % scale 0 is the no-effect control and ±100 the full control effect; nearly all actives have a fitted effect of over 60% in size
In short: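 Human lymphoblastoid cells (LYMP2-006), 2500/well in complete medium, were treated with compound for 24 hr at 37 C. Cellular ATP was read by CellTiter-Glo luminescence after 30 min, and AC50 values came from Hill-equation fits of concentration-response data.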

[15] = Cell Viability - LYMP2-008 (AID 980); conditions: LYMP2-008 lymphoblastoid cell viability, qHTS; series mostly up to 92.2 µM; further: on the % scale 0 is the no-effect control and ±100 the full control effect; nearly all actives have a fitted effect of over 60% in size
In short: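 Acute cytotoxicity is scored as concentration-dependent loss of cellular ATP in a human lymphoblastoid line after 24 hr treatment at 37 C. ATP is quantified by luciferase luminescence.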

[16] = Cell Viability - LYMP1-002 - Assay at 24 hr (AID 993); conditions: LYMP1-002 lymphoblastoid cells viability; series mostly up to 92.2 µM; further: on the % scale 0 is the no-effect control and ±100 the full control effect
In short: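 qHTS, LYMP1-002 lymphoblastoid, 24 h cpd, 37 C, CellTiter-Glo ATP luminescence; AC50 via Hill eq.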

[17] = Cell Viability - LYMP1-002 - Assay at 40 hr (AID 994); conditions: LYMP1-002 lymphoblastoid cell viability; series mostly up to 92.2 µM
In short: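 Viability in the human lymphoblastoid line was measured as intracellular ATP via CellTiter-Glo after 40 hr compound exposure. Tetraoctylammonium bromide served as positive control.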

[18] = target: Peroxisome proliferator-activated receptor delta (Homo sapiens) (UniProt Q03181); test: qHTS assay for small molecule agonists of peroxisome proliferator-activated receptor delta signaling (AID 588534; calls by dose curve;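 further: 0% = DMSO basal wells and 100% = positive control agonist at 10 µM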); conditions: HEK293T PPARdelta-UAS-bla, beta-lactamase ratio, 18 h; series mostly up to 76.7 µM
Sequence of Peroxisome proliferator-activated receptor delta (Homo sapiens) (Q03181 whole entry, looked up): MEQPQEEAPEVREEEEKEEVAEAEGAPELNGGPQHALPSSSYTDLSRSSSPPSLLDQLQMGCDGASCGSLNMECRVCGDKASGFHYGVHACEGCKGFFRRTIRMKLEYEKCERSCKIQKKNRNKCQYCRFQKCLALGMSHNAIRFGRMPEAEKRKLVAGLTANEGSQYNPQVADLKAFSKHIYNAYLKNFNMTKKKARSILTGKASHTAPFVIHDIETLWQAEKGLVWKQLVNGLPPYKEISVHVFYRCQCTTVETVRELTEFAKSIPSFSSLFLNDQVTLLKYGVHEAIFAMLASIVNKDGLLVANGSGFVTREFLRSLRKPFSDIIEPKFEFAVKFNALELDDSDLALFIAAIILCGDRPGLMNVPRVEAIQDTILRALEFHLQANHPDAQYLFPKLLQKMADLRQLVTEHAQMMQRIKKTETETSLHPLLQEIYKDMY
In short: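 Reporter cells were plated and held 5 hrs at 37 C before compounds were added. After 18 hrs at 37 C, CCF4 dye was loaded for 2 hrs at RT and fluorescence measured.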

[19] = target: Peroxisome proliferator-activated receptor alpha (Homo sapiens) (UniProt Q07869); test: qHTS assay for small molecule agonists of the peroxisome proliferator-activated receptor alpha (PPARalpha) signaling pathway (AID 651778); conditions: PathHunter PPARalpha complementation, chemiluminescence, 6 h; stronger effect = higher value; further: % of control where 0% means no effect
Sequence of Peroxisome proliferator-activated receptor alpha (Homo sapiens) (Q07869 whole entry, looked up): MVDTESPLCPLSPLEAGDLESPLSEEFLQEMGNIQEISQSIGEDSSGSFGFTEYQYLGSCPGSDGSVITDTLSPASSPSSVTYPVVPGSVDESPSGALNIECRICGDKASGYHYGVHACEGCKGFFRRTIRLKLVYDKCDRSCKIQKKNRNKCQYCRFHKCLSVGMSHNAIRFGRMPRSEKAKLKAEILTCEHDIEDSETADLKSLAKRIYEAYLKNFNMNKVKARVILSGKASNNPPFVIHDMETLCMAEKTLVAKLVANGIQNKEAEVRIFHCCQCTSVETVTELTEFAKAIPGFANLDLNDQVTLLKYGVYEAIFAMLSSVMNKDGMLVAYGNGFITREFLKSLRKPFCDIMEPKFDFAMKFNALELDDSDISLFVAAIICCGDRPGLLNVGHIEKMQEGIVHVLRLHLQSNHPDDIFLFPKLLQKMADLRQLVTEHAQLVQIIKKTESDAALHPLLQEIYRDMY
In short: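 Chemiluminescence from complemented enzyme reported PPARalpha activation in cells after 6 hr of compound treatment at 37 C. The detection reagent was incubated for 60 min at room temperature, and compounds were scored as agonists.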

[20] = qHTS assay for small molecule agonists of the antioxidant response element (ARE) signaling pathway measured by Nrf2-dependant transcriptional activity (AID 720636; active means well fitted curve in the direction sought with a large enough effect in the repeat runs; an effect the other way counts as inactive or inconclusive;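 further: HepG2 cells with an ARE-driven luciferase reporter; % of control where 0% means no effect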); conditions: ARE-luc HepG2, Nrf2 luciferase reporter, 16 h; series mostly up to 92.4 µM
In short: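 We exposed ARE-luc HepG2 cells, seeded in assay medium with 1% dialyzed FBS and allowed 6 hr to adhere, to test compounds overnight (16 hr, 37 C) before measuring luciferase with ONE-Glo.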

COc1ccc(N)cc1
inactive: activity change, negative = cytotoxicity [1] -29.2% and -31.3% | outcome [2] | outcome [3] | outcome [4] | Potency [5] | Potency [6] | Potency [7] | Potency [8] | Potency [9] | Potency [10] | Potency [11] | Potency [12] | Potency [13] | Potency [14] | Potency [15] | Potency [16] | Potency [17] | outcome [18] | max response [19] -0.77% and -1.08% | outcome [20]

ClC(Cl)=C(Cl)C(Cl)=C(Cl)Cl
inactive: activity change, negative = cytotoxicity [1] -4.4% | outcome [2] | outcome [3] | outcome [4] | Potency [5] | Potency [6] | Potency [7] | Potency [8] | Potency [9] | Potency [10] | Potency [11] | Potency [12] | Potency [13] | Potency [14] | Potency [15] | Potency [16] | Potency [17] | outcome [18] | max response [19] -0.178% and -1.05% | outcome [20]

CCCCCCCC(=O)Cl
inactive: activity change, negative = cytotoxicity [1] 1.92% | outcome [2] | outcome [3] | outcome [4] | Potency [5] | Potency [6] | Potency [7] | Potency [8] | Potency [9] | Potency [10] | Potency [11] | Potency [12] | Potency [13] | Potency [14] | Potency [15] | Potency [16] | Potency [17] | outcome [18] | max response [19] 1.85% | outcome [20]

S=C=Nc1cccc2ccccc12
inactive: activity change, negative = cytotoxicity [1] 6.83% | outcome [2] | outcome [3] | outcome [4] | Potency [5] | Potency [6] | Potency [7] | Potency [8] | Potency [9] | Potency [10] | Potency [11] | Potency [12] | Potency [13] | Potency [14] | Potency [15] | Potency [16] | Potency [17] | outcome [18] | max response [19] 5.47% | outcome [20]

CCCCCCCCCCCC(=O)O
inactive: outcome [18]

C=CC(C)=O
inactive: activity change, negative = cytotoxicity [1] 3.67% | outcome [2] | outcome [3] | outcome [4] | Potency [5] | Potency [6] | Potency [7] | Potency [8] | Potency [9] | Potency [10] | Potency [11] | Potency [12] | Potency [13] | Potency [14] | Potency [15] | Potency [16] | Potency [17] | outcome [18] | max response [19] -1.26% | outcome [20]

c1ccc(-c2ccccc2)cc1
inactive: activity change, negative = cytotoxicity [1] -4.83% | outcome [2] | outcome [3] | outcome [4] | Potency [5] | Potency [6] | Potency [7] | Potency [8] | Potency [9] | Potency [10] | Potency [11] | Potency [12] | Potency [13] | Potency [14] | Potency [15] | Potency [16] | Potency [17] | outcome [18] | max response [19] -2.7% and -1.05% | outcome [20]

O=C(Cl)C(Cl)(Cl)Cl
inactive: activity change, negative = cytotoxicity [1] 4.93% | outcome [2] | outcome [3] | outcome [4] | Potency [5] | Potency [6] | Potency [7] | Potency [8] | Potency [9] | Potency [10] | Potency [11] | Potency [12] | Potency [13] | Potency [14] | Potency [15] | Potency [16] | Potency [17] | outcome [18] | max response [19] -1.02% | outcome [20]

CC1=CCC2CC1C2(C)C (configuration not stated)
inactive: outcome [18]

CCCSC(=O)Cl
inactive: activity change, negative = cytotoxicity [1] -16.5% | outcome [2] | outcome [3] | outcome [4] | Potency [5] | Potency [6] | Potency [7] | Potency [8] | Potency [9] | Potency [10] | Potency [11] | Potency [12] | Potency [13] | Potency [14] | Potency [15] | Potency [16] | Potency [17] | outcome [18] | max response [19] -0.0229% | outcome [20]

C1CCC2CCCCC2C1 (configuration not stated)
inactive: activity change, negative = cytotoxicity [1] 2.93% | outcome [2] | outcome [3] | outcome [4] | Potency [5] | Potency [6] | Potency [7] | Potency [8] | Potency [9] | Potency [10] | Potency [11] | Potency [12] | Potency [13] | Potency [14] | Potency [15] | Potency [16] | Potency [17] | outcome [18] | max response [19] -8.42% | outcome [20]

Cc1cccc([N+](=O)[O-])c1
inactive: activity change, negative = cytotoxicity [1] -15.4% | outcome [2] | outcome [3] | outcome [4] | Potency [5] | Potency [6] | Potency [7] | Potency [8] | Potency [9] | Potency [10] | Potency [11] | Potency [12] | Potency [13] | Potency [14] | Potency [15] | Potency [16] | Potency [17] | outcome [18] | max response [19] -3.99% and -0.65% | outcome [20]

Cc1ccc(O)c(C)c1
inactive: activity change, negative = cytotoxicity [1] 1.99% | outcome [2] | outcome [3] | outcome [4] | Potency [5] | Potency [6] | Potency [7] | Potency [8] | Potency [9] | Potency [10] | Potency [11] | Potency [12] | Potency [13] | Potency [14] | Potency [15] | Potency [16] | Potency [17] | outcome [18] | max response [19] -1.5% and -1.55% and 1.86% | outcome [20]
